High-throughput results from PubChem.
Sampled rows, rich in hits. Any-hit rate of the full collection: about 1.3%.
Integrin act MD – activators of alpha7 integrin expression for muscular dystrophy. alpha7betagal myoblasts, beta-gal FDG fluorescence, 48 h. Potency, µM (doses to about 38.3 µM), without a hit: at the highest dose activation, hits mostly activators. AID 624291. 350,000 compounds, 0.064% hits;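 further: potency means the concentration at half of the fitted maximal effect; 100% = response of the positive control SU9516; nearly all actives have a fitted effect of over 60% in size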
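Alpha7betagal+/- myoblasts (passage 13) were plated 16-24 hr, then exposed to compounds (1:260 dilution of DMSO stock) for 48 hours at 37C. After MPER lysis, β-galactosidase reporter activity was read as FDG fluorescence (ex 480/em 540) after 30 minutes.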
IL-2 act – activates IL-2 in a cell-based reporter assay; IL-2 activation reporter assay, cell-based qHTS; stimulated with anti-CD3/CD4/CD28 beads; in transgenic mouse T cells; activation, % (series mostly up to about 46 µM); 360,000 compounds, 0.065% hits; AID 652025; in the data active means activation above about 50%; inconclusive means mostly about 30% to 49%; further: 0% is about no effect
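Unstimulated transgenic mouse T cells, 750 per well, received compound and, after 60 minutes, anti-CD3/anti-CD4 bead plus anti-CD28 stimulation. EGFP and DsRed were quantified after 18 hours.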
PKM2 act – increases activity of human pyruvate kinase M2 | P14618 | purified PKM2, Kinase-Glo ATP luminescence, activation; response scale: 0% is enzyme alone, no compound | Potency, µM (titrated, usually from 57.5 µM), for inactives: at the highest dose activation, hits mostly activators | 260,000 compounds, 0.34% hits | AID 1631; further: potency means the concentration at half of the fitted maximal effect; on the % scale 0 is the no-effect control and ±100 the full control effect; nearly all actives have a fitted effect of over 55% in size
Target sequence (P14618 whole entry, looked up): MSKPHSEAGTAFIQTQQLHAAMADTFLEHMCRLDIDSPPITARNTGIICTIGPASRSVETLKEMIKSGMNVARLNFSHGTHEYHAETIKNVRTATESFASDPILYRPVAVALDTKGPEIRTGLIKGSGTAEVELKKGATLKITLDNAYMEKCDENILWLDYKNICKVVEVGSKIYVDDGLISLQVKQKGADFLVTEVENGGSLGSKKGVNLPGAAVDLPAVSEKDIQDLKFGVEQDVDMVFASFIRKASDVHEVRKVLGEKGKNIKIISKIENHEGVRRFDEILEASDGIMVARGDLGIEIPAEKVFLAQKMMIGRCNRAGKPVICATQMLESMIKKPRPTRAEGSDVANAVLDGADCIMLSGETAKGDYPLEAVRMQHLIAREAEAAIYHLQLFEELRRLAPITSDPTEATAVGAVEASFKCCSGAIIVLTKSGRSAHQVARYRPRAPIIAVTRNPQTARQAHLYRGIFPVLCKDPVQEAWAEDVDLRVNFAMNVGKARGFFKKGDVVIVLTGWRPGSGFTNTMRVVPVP
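Purified hPK-M2 (>95%) run at intermediate activity with 0.1 mM ADP and 0.5 mM PEP in 50 mM imidazole pH 7.2, KCl, MgCl2; 1 h room temperature. ATP formed read by Kinase-Glo luminescence; normalized to uninhibited and no-enzyme controls.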
Apoferritin bind – candidate novel general anesthetic via apoferritin binding; AID 485281; 350,000 compounds, 0.074% hits; Potency, µM (highest dose often 77.5 µM), for inactives: at the top dose activity change, negative = displacement, most hits filed as inhibitors; apoferritin/1-aminoanthracene competitive binding, fluorescence; further: potency means the concentration at half of the fitted maximal effect; on the % scale 0 is the no-effect control and ±100 the full control effect; nearly all actives have a fitted effect of over 20% in size
Target sequence (P02791 2-175 limits assumed): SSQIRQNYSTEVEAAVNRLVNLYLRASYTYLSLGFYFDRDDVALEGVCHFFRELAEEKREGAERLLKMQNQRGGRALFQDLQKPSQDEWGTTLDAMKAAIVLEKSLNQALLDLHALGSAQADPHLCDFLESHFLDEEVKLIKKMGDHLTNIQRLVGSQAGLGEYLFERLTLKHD
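Read-out: endpoint 1-AMA fluorescence, excitation 380 nm and emission 535 nm, after compounds sit 10 min at room temperature with 10 uM horse-spleen apoferritin in 50% saturated 1-AMA/PBS. Values come from four-parameter Hill fits.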
BRCA1 expr up – BRCA1 expression activation. MCF7-BRCA1-FFLuc reporter, luminescence, 48 h; response scale: scaled: vehicle 0%, 10 µM genistein 100%. Potency, µM (titrated, usually from 46.1 µM), for inactives: at the highest dose activation, usual class: activators. 380,000 compounds, 1.1% hits; further: potency means the concentration at half of the fitted maximal effect; nearly all actives have a fitted effect of over 80% in size
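MCF7-BRCA1-FFLuc cells, 2000/well in phenol-red-free MEM, attached 2 h then treated 48 h at 37 C. Luciferase luminescence read 15 min after reagent; normalized to genistein maximum activation (10microM) and DMSO, concentration-response fitted.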
Active calls of the source: *; ? = inconclusive; / = no result shown; [ ] = another dose, or the depositor's remark. Unless noted, the call rests on the fitted dose curve; in most records, active means well fitted curve in the direction sought with a large enough effect; inconclusive means small, poorly fitted or top-dose-only effect, or another doubt; inactive means no such curve, though single readings can be large; an effect the other way counts as inactive or inconclusive.

SMILES	Integrin act MD	IL-2 act	PKM2 act	Apoferritin bind	BRCA1 expr up
COc1ccc2cc(S(=O)(=O)c3ccccc3)c(=O)oc2c1	4%	0	5µM*	2%	-47%
Clc1ccc(OCc2nc(-c3ccncc3)no2)c(Br)c1	-19%	-1	-2%	-16%	4µM*
Cc1cccn(Cc2c(Cl)cccc2Cl)c1=O	12%	0	/	/	-6%
Cc1cnc(NC(=O)CSc2nnc(-c3ccccc3)o2)s1	-17%	1	5%	-9%	4µM*
Cc1cc2ccccc2c[n+]1C	/	/	/	/	-1%
O=C(NNCc1ccccc1)c1ccccn1	14%	0	/	/	1.1µM*
COc1ccc(Cn2c(=O)[nH]c3cc(C(=O)N4CCN(c5ccccc5OC)CC4)ccc3c2=O)cc1	0%	2	28%	-8%	-62%
Cc1ccc(N(C)C(=O)Cn2nc(Cc3ccncc3)c3ccccc3c2=O)cc1C	/	/	/	-12%	/
COc1ccc(C2Nc3ccccc3C(=O)N2c2cccc3ccccc23)cc1COc1c(C)cccc1C (stereo not given)	/	/	/	/	-3%
COc1cc(Cl)cc(CN2CCC(CCC(=O)NC3CC3)CC2)c1OC	7.1µM*	0	-2%	-6%	13%
Cc1nc(N)sc1N=Nc1ccccc1C(F)(F)F	?	0	/	?	7.1µM*
COc1ccc(CCNC(=O)c2cnc3sc(N4CCC(C)CC4)nn3c2=O)cc1OC	/	/	/	-11%	/
Nc1sccc1C(=O)c1ccc(Cl)cc1	6%	1	1%	-17%	6.3µM*
CC[C@H](C)[C@H](NC(=O)CNC(=O)[C@H](CC(C)C)NC(=O)[C@H](CC(C)C)NC(=O)[C@H](CCC(N)=O)NC(=O)[C@H](CCC(N)=O)NC(=O)[C@H](CC(=O)O)NC(=O)[C@H](CCCCN)NC(=O)[C@H](CC(C)C)NC(=O)[C@H](Cc1ccc(O)cc1)NC(=O)[C@H](CCCNC(=N)N)NC(=O)[C@H](CCC(=O)O)NC(=O)[C@@H](NC(=O)[C@H](C)NC(=O)[C@H](CC(C)C)NC(=O)[C@@H](NC(=O)[C@@H](N)CCCNC(=N)N)[C@@H](C)CC)C(C)C)C(=O)N[C@@H](Cc1c[nH]c2ccccc12)C(=O)NCC(=O)N[C@@H](CS)C(=O)N[C@@H](CO)C(=O)O	/	/	/	-13%	/
CCC12CN3CC(C)(CN(C1)C3c1c(C)n(C)c3ccccc13)C2=O (stereo not given)	/	/	/	-11%	/
CC(C)(C)C(=O)Cn1ncc(N2CCCC2)c(Br)c1=O	-20%	-2	-5%	-17%	10µM*
Cc1cc(C)nc(N/N=C/c2ccccc2)n1	18%	-4	-6%	-11%	93%
CCN(CC)CCCNc1ncnc2c1cnn2-c1ccc(C)c(C)c1	/	/	/	-2%	/
O=C(NCCSc1c[nH]c2ccccc12)c1ccc(Cl)cc1	/	/	/	-10%	/
Nc1nc2c(C(=O)N3CCOCC3)nnn2c2ccccc12	0%	-1	-14%	9%	2.8µM*
Cc1cc(C)c2nc(N3CCC(C(=O)NCc4cccnc4)CC3)sc2c1	1%	0	-1%	-19%	40%
Cc1ccccc1Nc1nc(N)nc(COC(=O)c2ccccc2)n1	-4%	-2	2%	0%	14µM*
COC(=O)c1ccc(CSc2nnc(C)s2)cc1	-48%	-3	0%	-12%	90%
Cc1ccc(S(=O)(=O)N2CCN(C(=O)Cc3ccc4c(c3)OCCO4)CC2)cc1C	1%	-4	3.2µM*	-4%	-35%
CCc1noc(C)c1C(=O)NCCc1ccc(F)cc1	26%	0	/	/	3%
SMILES	Integrin act MD	IL-2 act	PKM2 act	Apoferritin bind	BRCA1 expr up
COc1ccccc1OCC(=O)Nc1ccc2c(c1)OCCO2	8%	0	/	-8%	?
O=C(Cc1ccccc1)NC1CCN(S(=O)(=O)c2cccc(F)c2)CC1	1%	-1	28µM*	-15%	-4%
O=C(Nc1ccc2nsnc2c1)c1cccs1	0%	2	-3%	-10%	-9%
O=C(NC1CCCCC1)c1cc(-c2ccccc2O)on1	?	1	1%	1%	2µM*
COc1ccc(Cc2nc(-c3ccccc3)no2)cc1	-1%	0	-4%	-5%	11µM*
Cc1nc2ccc(NC(=O)c3cccs3)cc2s1	40%	-4	1%	-1%	6.3µM*
O=C(NCCc1nc(-c2ccc(F)cc2)no1)c1ccc(F)cc1	6%	1	/	/	-12%
CC(C)(C)C(=O)Nc1nnc(SCc2cccc(F)c2)s1	0%	1	2%	?	14µM*
CC[C@H](C)[C@H](NC(=O)[C@H](CC(=O)O)NC(=O)[C@H](CC(N)=O)NC(=O)[C@@H](NC(=O)[C@H](CCCNC(=N)N)NC(=O)[C@@H](NC(=O)[C@@H](NC(=O)[C@@H](NC(=O)[C@@H](NC(=O)[C@H](CCCCN)NC(=O)[C@@H](NC(=O)[C@H](CC(C)C)NC(=O)[C@@H](NC(=O)[C@H](CCCCN)NC(=O)[C@@H](NC(=O)[C@H](CC(=O)O)NC(=O)[C@H](CC(=O)O)NC(=O)[C@H](CCC(N)=O)NC(=O)[C@@H](NC(=O)[C@H](CCCCN)NC(=O)[C@H](CCC(N)=O)NC(=O)[C@@H](NC(=O)[C@@H]1CCCN1C(=O)[C@@H](N)C(C)C)[C@@H](C)CC)C(C)C)[C@@H](C)O)[C@@H](C)O)[C@@H](C)CC)[C@@H](C)O)[C@@H](C)CC)C(C)C)[C@@H](C)O)[C@@H](C)CC)C(=O)N[C@@H](CO)C(=O)N[C@@H](Cc1cnc[nH]1)C(=O)N[C@H](C(=O)N[C@@H](CCC(N)=O)C(=O)N[C@@H](CO)C(=O)N[C@H](C(=O)N[C@@H](CO)C(=O)N[C@@H](CO)C(=O)N[C@@H](CCCCN)C(=O)N[C@@H](CCC(N)=O)C(=O)N[C@@H](CCCCN)C(=O)O)C(C)C)[C@@H](C)O	/	/	/	-7%	/
Cc1cc(/C=C2\NC(=S)N(C)C2=O)ccc1N1CCCC1	-12%	6	4%	-9%	5µM*
C/C=C/C=C\C(=O)Nc1cccc(C2=NOC3(C2)C[C@H](C(N)=O)N(C(=O)/C=C/C)C3)c1 (stereo not given in full)	0%	1	?	-2%	29%
Brc1ccc(-c2noc(CCc3ccccc3)n2)cc1	11%	0	/	/	53%
O=C(c1cc(COc2ccc(F)cc2Cl)on1)N1CCCCCC1	21%	0	/	?	?
Cn1c(SCc2c(F)cccc2Cl)nnc1-c1cccs1	3%	0	5%	-2%	4µM*
Cc1ccc(C2NNC(=O)C2NC(=O)c2ccccc2)cc1 (stereo not given)	22%	0	8%	-12%	11µM*
Fc1ccccc1-c1nc(N2CCN(c3cccc(Cl)c3)CC2)c2ccccc2n1	/	/	/	4%	/
COC(=O)c1ccc(-c2noc(CN(C)CCC3CCCCO3)n2)cc1 (stereo not given)	5%	0	0.2µM*	?	2%
C=CCn1c(NCc2ccccc2O)nc2ccccc21	-14%	-1	12%	-22%	87%
Cc1ccc(S(=O)(=O)NCc2c(-c3ccccc3)noc2C)cc1	-5%	-3	?	-3%	-14%
COc1cc(CNCc2ccc(C(=O)O)cc2)ccc1OCc1ccc(F)cc1	4.5µM*	1	/	-10%	24%
COc1cccc(NC(=O)Nc2ccc3c(c2)CCC3)c1	?	2	/	-18%	?
O=C(c1ccccc1)c1cc2ccccc2oc1=O	13%	0	/	-2%	53%
NC(=O)c1ccsc1NC(=O)CSc1ccccc1F	11%	-2	-3%	1%	11µM*
COCCN1C=C(C(=O)OC)C(c2ccccc2Cl)C(C(=O)OC)=C1	8.9µM*	1	-2%	529%	-17%
CN(N=Nc1ccc([N+](=O)[O-])cc1)c1ccccc1	3%	-5	0%	4%	3.5µM*
